This excerpt belongs to a sample that is enriched for hits.
CD40 NFkB inh: inhibitors of CD40-induced NF-kB signaling, primary screen, BL2 cells, luciferase reporter, single point | 83,000 tested, 0.94% active | inhibition, % at 10 µM | CD40L-induced, 4 h | AID 1053188, 2014;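 active means mean inhibition of at least 50% with a set share of replicates also reaching that level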;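 further: 0% = neutral control wells and 100% = IKK inhibitor VII at 50 µM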
The depositor's hits bear a star; [ ] = dose if it differs, or a comment.

SMILES	CD40 NFkB inh
CCCNC(=O)N1[C@@H](C#N)[C@@H](c2ccc(-c3cccnc3)cc2)[C@@H]1CO	5.8[25 µM]
COc1ccc(-c2ccc([C@H]3[C@@H](C#N)N(C(=O)NC4CCCC4)[C@@H]3CO)cc2)cc1	12.6
CO[C@H](C(=O)N(C)C[C@@H]1OCc2ccccc2-c2c(n(C)c3ccccc23)C(=O)N([C@@H](C)CO)C[C@@H]1C)c1ccccc1	8.3[25 µM]
CC(=O)[C@@]1(O)CC[C@H]2[C@@H]3C[C@H](C)C4=CC(=O)C=C[C@]4(C)[C@@]3(F)[C@@H](O)C[C@@]21C	23.4
COc1ccc(C(=O)OCC(=O)Nc2ccc(OC)c(S(=O)(=O)N3CCCCC3)c2)cc1[N+](=O)[O-]	5.4
C[C@H]1CCCCO[C@H](CN(C)C(=O)C2CCCCC2)[C@@H](C)CN([C@@H](C)CO)C(=O)c2cc(NC(=O)Nc3ccc(C(F)(F)F)cc3)ccc2O1	3.7
COCC#Cc1ccc([C@@H]2[C@H](CO)N3C(=O)CN(C(=O)C4CCCCC4)C[C@@H]23)cc1	-24.3[25 µM]
COc1c(C(=O)Nc2ccc(Cc3ccncc3)cc2)ccc2ccccc12	-24.7
C[C@@H]1CN([C@@H](C)CO)C(=O)c2cc(NC(=O)Nc3ccc(C(F)(F)F)cc3)ccc2O[C@@H](C)CCCCO[C@@H]1CN(C)CC1CCCCC1	12.4[25 µM]
Cc1nc(NCc2ccco2)c2c(C)c(C)sc2n1	49.5*
COc1ccccc1CN1[C@H](CO)[C@@H]2c3ccccc3N(C(=O)C3CCC3)C[C@@H]21	4.9
CO[C@H]1CN(C)C(=O)c2cc(NC(=O)NC3CCCCC3)ccc2OC[C@H](C)N(CC2CC2)C[C@H]1C	-1.6
CN1[C@@H]2CN(S(C)(=O)=O)C[C@H]1C2c1ccc(-c2ccc(F)cc2)cc1 (stereo partly specified)	-2.0
O=S(=O)(c1cccc2cccnc12)N1CCN(c2ccccc2)CC1	6.1
C[C@H](CO)N1C[C@H](C)[C@H](CN(C)C(=O)C2CCOCC2)Oc2ncc(C#CCc3ccccc3)cc2C1=O	63.5*[25 µM]
O=C(CCN1CCCCC1)c1ccc2c(c1)OCCO2	0.3
COc1cc(C(=O)CCN2CCC(c3ccccc3)C2)cc(OC)c1OC (stereo unspecified)	44.7*
N#Cc1cccc(-c2ccc([C@@H]3[C@H](CO)N4CCCCN(S(=O)(=O)c5ccccc5)C[C@@H]34)cc2)c1	-5.0[25 µM]
O=C(Nc1ccc(Cl)cc1)N1C[C@H]2[C@@H](c3ccccc31)[C@@H](CO)N2CC1CCCCC1	10.2[25 µM]
O=C1CCCCn2cc(nn2)COC[C@@H](c2ccccc2)N1	5.2
Cc1ccnc(NC(=O)c2ccc3c(c2)C(=O)N(CC2CCCO2)C3=O)c1 (stereo unspecified)	-73.1
O=C1C(=Cc2cccc(F)c2)Cc2ccccc21	-137.0
CCOc1ccc2c(ccc(/C=C/c3cc(C)c4cccnc4c3O)[n+]2C)c1	78.6*
CN(C)C(=O)c1ccc(-c2ccc(C3[C@H]4CNC[C@@H]3N4C(=O)NC3CCCC3)cc2)cc1 (stereo partly specified)	-8.9[25 µM]
COc1ccccc1N(C(C)=O)C1=C(Cl)C(=O)c2ccccc2C1=O	100.6*
SMILES	CD40 NFkB inh
c1cncc(-c2nc(-c3ccc4c(c3)OCCO4)cs2)c1	-59.4
COc1ccc(NS(=O)(=O)c2cccc(C(=O)NN=Cc3ccc(OC)cc3OC)c2)cc1	-3.6
COc1ccc(C(=O)Nc2ccc3[nH]ccc3c2)cc1	74.6*
O=C(C[C@H]1C=C[C@H](NC(=O)NC2CCCC2)[C@@H](CO)O1)NCc1ccc(F)cc1	-8.7
C[C@@H]1CN([C@@H](C)CO)C(=O)CCCn2nncc2CO[C@@H]1CN(C)Cc1cccnc1	10.1[25 µM]
COc1ccc2c3c([nH]c2c1)[C@H](CO)N(S(=O)(=O)c1cn(C)cn1)CC31CCN(Cc2ccccc2Cl)CC1	-8.4[25 µM]
C[C@H](CO)N1C[C@H](C)[C@@H](CN(C)Cc2ccc(Cl)c(Cl)c2)Oc2ccc(NS(=O)(=O)c3ccc(Cl)cc3)cc2CC1=O	14.4
Cc1nn2c(-c3cccnc3)ccnc2c1-c1ccccc1	-66.8
CN(C)c1ccc(NC(=O)c2ccc3nc[nH]c3c2)cc1	-58.5
COc1ccc(C(=O)/C=C/C(=O)N(CC(=O)NC2CCCCC2)Cc2ccccc2OC)c(O)c1	1.6
CCOC(=O)C1CCN(C2CCN(Cc3nc(-c4ccccc4)no3)CC2)CC1	3.7
Cc1ccc(CNC(=O)CCS(=O)(=O)c2ccc(C)cc2)cc1	1.7
O=C(N[C@H]1CC[C@H](CCNC(=O)C2CCCC2)O[C@H]1CO)c1ccccn1	-1.6
C[C@@H]1CN([C@@H](C)CO)C(=O)c2cc(NC(=O)CCN3CCOCC3)ccc2O[C@@H]1CN(C)Cc1ccc(C(F)(F)F)cc1	9.1[25 µM]
COCC(=O)Nc1ccc2c(c1)[C@@H]1C[C@@H](CC(=O)N3CCOCC3)O[C@@H](CO)[C@@H]1O2	1.5[25 µM]
CC1(C)CC(Nc2ccc(Nc3ccccc3)cc2)CC(C)(C)N1	100.1*
COc1ccc(OCc2ccc(C(=O)N3CCOCC3)cc2)cc1	-22.8
COc1ccc2c3c([nH]c2c1)[C@H](CO)N(Cc1ccc(Cl)cc1)CC31CN(S(C)(=O)=O)C1	13.6[25 µM]
COc1ccc(NC(=O)Nc2nc(C(N)CC(C)C)cs2)cc1 (stereo unspecified)	2.3
COc1ccc(/C=N/Nc2ncccc2[N+](=O)[O-])c(OC)c1	67.7*
O=C(COc1ccc2c(c1)OCO2)Nc1ccc(Cl)cn1	-71.0
N#Cc1cccc(-c2ccc(C3[C@@H]4CN(S(=O)(=O)c5ccc(F)cc5)C[C@H]3N4)cc2)c1 (stereo partly specified)	-5.9
c1ccc(-c2nc3ccccc3s2)nc1	-83.8
N#C[C@@H]1[C@H](c2ccc(C#CC3CCCC3)cc2)[C@@H](CO)N1C(=O)Nc1ccc(F)cc1	48.2*
COc1ccc(C(=O)/C=C/C(=O)N(CC(=O)NCCC(C)C)Cc2cccs2)c(O)c1	89.8*
SMILES	CD40 NFkB inh
COc1cc(SC)ccc1-c1nc2ccncc2[nH]1	-5.8[25 µM]
CN(C)C(=O)C[C@H]1CC[C@H]2[C@H](COc3ccc(NC(=O)C4CCC4)cc3C(=O)N2C)O1	-1.7
C[C@H](CO)N1C[C@H](C)[C@@H](CN(C)S(=O)(=O)c2ccccc2)OCCCC[C@H](C)Oc2ccc(NS(=O)(=O)c3ccc(Cl)cc3)cc2C1=O	5.6
COc1ccc(C(=O)O/N=C(/C)c2cccs2)cc1	58.6*
OCCN1CCN(CCCN2c3ccccc3Sc3ccc(Cl)cc32)CC1	-78.4
C[C@@H]1CN([C@H](C)CO)S(=O)(=O)c2ccc(C#CC3CC3)cc2O[C@@H]1CN(C)C(=O)CN(C)C	-5.1[25 µM]
O=C(Nc1ccccn1)c1ccc2nc(-c3ccccc3)c(-c3ccccc3)nc2c1	-2.5
O=C(C[C@H]1CC[C@@H](NC(=O)c2ccc(F)cc2)[C@H](CO)O1)NCCc1ccccc1	3.2[25 µM]
CCCNC(=O)N1[C@H](C#N)[C@@H](c2ccc(-c3ccccc3F)cc2)[C@@H]1CO	2.3[25 µM]
CCCNC(=O)N1[C@@H](C#N)[C@H](c2ccc(-c3cccc(OC)c3)cc2)[C@@H]1CO	50.7*[25 µM]
CCC(=O)N1[C@@H](CO)[C@H](c2ccc(C3=CCCC3)cc2)[C@@H]1CNC(=O)CN(C)C	5.2
CN(C)c1ncnc(N(C)C)c1[N+](=O)[O-]	-0.9
C[C@H](CO)N1C[C@H](C)[C@@H](CN(C)C(=O)C2CCOCC2)Oc2ncc(C#CCc3ccccc3)cc2C1=O	41.0[25 µM]
CCC(=O)N1[C@H](CO)[C@H](c2ccc(C3=CCCC3)cc2)[C@@H]1CNC(=O)CN(C)C	3.0
c1ccc(-c2ccccc2OCCOCCN2CCCCC2)cc1	7.0
C[C@@H]1CN([C@H](C)CO)C(=O)c2c(c3ccccc3n2C)-c2ccccc2CO[C@@H]1CN(C)S(=O)(=O)c1ccc([N+](=O)[O-])cc1	22.1[25 µM]
O=C(Cc1cccc([N+](=O)[O-])c1)Nc1ccccc1	-2.2
CO[C@@H]1CN(C)C(=O)c2ccc(NC(=O)NC3CCCCC3)cc2OC[C@@H](C)N(CC2CCOCC2)C[C@H]1C	9.7

High-throughput results: PubChem, Broad Institute
